Assay results reported in the supplement of paper PMC3334620.
The full ranking holds about 33,000 sequences; the median of “E-score (-0.5 to 0.5)” is about -0.021, and the highest 2% start at about 0.32. For the sample, the highest values were picked, then their nearest neighbours and some sequences at random.

target: T1, Zap1 (UniProt P47043); experiment: PBM E-score (8-mer binding enrichment) (E-score (-0.5 to 0.5)); higher = stronger / more preferred TF binding; conditions: protein concentration: 200 nM; construct: GST-full length
T1 sequence: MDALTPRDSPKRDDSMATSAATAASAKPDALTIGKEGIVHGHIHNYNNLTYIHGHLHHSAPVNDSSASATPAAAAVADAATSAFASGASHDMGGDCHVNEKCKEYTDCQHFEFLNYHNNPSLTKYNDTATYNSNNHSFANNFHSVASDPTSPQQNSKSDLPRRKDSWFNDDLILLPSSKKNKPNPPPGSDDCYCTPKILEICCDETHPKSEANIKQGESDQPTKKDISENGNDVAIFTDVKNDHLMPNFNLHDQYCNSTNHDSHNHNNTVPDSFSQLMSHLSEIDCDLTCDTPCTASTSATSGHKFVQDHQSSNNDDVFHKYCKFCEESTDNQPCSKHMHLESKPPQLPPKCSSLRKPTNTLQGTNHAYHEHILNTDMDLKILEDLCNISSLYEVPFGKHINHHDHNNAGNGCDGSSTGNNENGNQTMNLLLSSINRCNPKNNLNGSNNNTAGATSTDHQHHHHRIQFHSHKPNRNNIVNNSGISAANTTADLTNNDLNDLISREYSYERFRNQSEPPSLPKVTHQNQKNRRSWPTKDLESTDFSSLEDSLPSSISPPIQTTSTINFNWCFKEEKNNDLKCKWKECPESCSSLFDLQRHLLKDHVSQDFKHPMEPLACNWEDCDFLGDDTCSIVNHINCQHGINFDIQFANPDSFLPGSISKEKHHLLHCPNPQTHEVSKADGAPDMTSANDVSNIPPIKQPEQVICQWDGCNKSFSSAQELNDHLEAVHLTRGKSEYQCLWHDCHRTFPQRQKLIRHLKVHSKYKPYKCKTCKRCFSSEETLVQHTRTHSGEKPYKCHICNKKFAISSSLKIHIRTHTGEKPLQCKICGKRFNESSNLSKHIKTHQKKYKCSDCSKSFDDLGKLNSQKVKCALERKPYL
Description: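 Universal 'all 10-mer' protein binding microarrays (Agilent AMADID 015681) probed with GST-tagged S. cerevisiae TFs (full-length or DBD) made by in vitro transcription/translation (PURExpress), about 100-200 nM. Bound TF was detected with fluorescent anti-GST. Each ungapped 8-mer (which stands for itself and its reverse complement) is scored by the PBM enrichment score (E-score), a modified Wilcoxon-Mann-Whitney statistic from -0.5 to +0.5, computed with the Universal PBM Analysis Suite. Scale: above 0.35 generally sequence-specific binding.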

Sequence	PBM E-score
AAGATAGC	-0.144
AGTTGTAC	0.146
CACCTTAC	0.148
ATGCTAGG	-0.159
AGCCTTTC	-0.185
CGAACCTA	0.00467
CAATAACA	0.0373
GTCCTTGA	0.113
GACCTTGA	0.34
GGCCAGCC	-0.142
CGAGCGCC	-0.202
CCTCGACC	-0.056
CTCCCTGC	-0.212
TGCGCACA	-0.037
ATTGGTTA	0.402
ACCCCATA	0.373
CAAATAAC	0.322
CCTTAAGA	0.155
CTACTGTA	-0.0171
CGTTACTA	0.0809
GAGTTAAC	0.00603
ACCTCGAG	0.349
GGAGGGTA	0.346
AATATCCT	0.00302
CGTGACGC	-0.134

Sequence	PBM E-score
GCTAAAAC	0.0736
ACCAAATC	0.0501
ATAAACCA	0.121
CACCACTA	0.22
CGGGCCAC	0.125
AACCTCTA	0.351
CAATGCAA	0.0301
CACCCTGC	0.331
ACCCTTCG	0.373
GACCTCGA	0.277
CAGTACTG	-0.118
GAACCCAA	0.152
TAGTTACA	0.158
CGTACCAA	-0.0153
CGGAATCA	-0.0619
CTAGTTCA	-0.00273
ATTGGCAG	-0.219
TACAGCCA	-0.0777
TAACCCAA	0.424
TCGCGAGA	0.117
AGGTACCC	0.451
AGCGCCAG	-0.256
ATTACCTA	0.216
GGGTAAAC	0.194
AGCGTTAG	-0.147

Sequence	PBM E-score
TCTTGGAA	0.089
TAACCGCA	0.426
CAACCCTA	0.442
AAATCCTC	-0.279
AGTGGAAG	-0.204
ACCATTAA	0.348
CGCTAGCC	-0.373
AACCCTCG	0.292
GAAACTCC	-0.206
GATAACGA	0.00419
GGATCCCC	-0.152
GCCCCTTA	-0.0926
CTAGTTAA	0.144
ATTAACCG	0.331
AGCACCCT	0.317
AAAAGCAG	-0.0944
AGCACCCG	0.125
CTTCTACA	-0.0296
AGGGTCAA	0.416
CGGGTATA	0.317
CACTACCG	0.129
CGGTATAA	0.0772
GACCCAAA	0.299
GAAACCCA	0.246
CCAAGATC	-0.0112

Sequence	PBM E-score
GACAACCC	0.35
ACCTTAAC	0.358
ACCCCTGC	0.167
ATAAGGTA	0.231
AGGTCGTC	0.0799
GGATAAAC	0.149
AGACTTAG	-0.306
ACTATGGC	-0.0314
ATAGTTGC	0.135
AAAAAGGG	0.243
GGCATAGA	-0.0663
CGTACCAC	0.0803
AGTGGGAA	0.022
CAAGGGCA	-0.182
CATGACCA	0.284
AAGGGTTC	0.339
TGGTACAA	0.146
CGGGGTTC	0.168
CTGTTAAA	0.0123
AAACCTTA	0.288
CTGGCCCA	-0.095
AAGACTTA	-0.0811
ACCCCCTA	-0.354
GGTGAACA	-0.231
ACTGTGGG	-0.145

Sequence	PBM E-score
GCCATAAC	0.12
ACAAAAAC	0.182
ATAGGGTC	0.272
ACCCTTTC	0.298
AGTACCCA	0.289
CTTTTAAC	0.0885
AGAACCCC	0.294
CCTCTGAC	0.139
GGGTAACA	0.334
ATGACCGA	0.0244
CTTAGAGC	0.0313
AGGGGCTG	-0.0614
ACTATGAT	-0.00467
CAGATTAA	0.118
GCGGTACC	0.418
TAGGTTAA	0.319
AACCTTAT	0.312
AAAAAGGT	0.403
CAACCTTG	0.332
CCTTATAG	0.262
AACCCCAT	0.359
CAGCAGCA	-0.198
CCCCTCAA	-0.068
AACCTCTT	0.397
GTGGTAAA	-0.0285

Sequence	PBM E-score
AACTACCG	0.179
CCCTTTAG	0.127
CGTTAGCC	-0.0813
GAGGTTAC	0.473
CACCCCTG	-0.0914
CTCAACCC	0.201
ACGCATAC	-0.101
CTGGTAAC	0.255
CATTAACA	0.0919
AGAGCGTG	-0.169
CCAGGGGG	-0.095
CGGTTATC	0.424
GGCAGACC	-0.192
TCTACACA	0.0487
CCGCCCAC	0.0267
AGTCCTCG	-0.272
AATGAATG	0.0096
AGGTATCA	0.116
CAACCCTC	0.258
AGAACCCA	0.19
GGACAGCC	-0.0735
CGAATGAG	-0.106
CCCCATTC	-0.0769
GGCAACCC	0.358
CAGTAACC	0.44

Sequence	PBM E-score
GGAACCCA	0.171
ACGTAACT	0.0456
ACCCTACA	0.419
CAGGAGGG	0.143
ATTCTTGA	0.0771
CCCCTACC	0.0857
AGGTACTA	0.29
AATTCTTG	-0.0794
CATCAGGA	0.0932
CGTATCCA	-0.133
CCCCTTCA	-0.105
ACCCACCA	0.177
AAGTACGC	-0.152
GGGGTAAC	0.37
AGCCACCC	-0.108
ACAATGGA	0.159
ATCGAATG	-0.106
GTGAGCGA	0.1
AGCTGGCG	-0.283
GGCACAGA	-0.267
AGAGTAAG	0.0042
CAACCCGG	0.213
